Measured values: PubChem BioAssay (NCI)
About 83,000 compounds went through this panel and 20% of them were active in at least one assay; those are over-represented in the sample as a whole.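 Step 1: grow cells in 96-well plates. Step 2: add test compound at a single concentration. Step 3: incubate 48 h. Step 4: record percent growth.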 Calls of active or inactive are those of the source. How the source made its calls: active means growth percent below 10; inactive means the rest.

Columns and labels:
Experiment in all cases: NCI-60 one-dose screen, 48 h (100 = growth as untreated, 0 = no growth, -100 = all killed)
Settings in all cases: 10 µM unless noted
[1] = test system: NCI-H23 lung
[2] = test system: NCI-H226 lung
[3] = test system: NCI-H322M lung
[4] = test system: HOP-62 NSCLC
[5] = test system: NCI-H460 lung
[6] = test system: HOP-92 NSCLC
[7] = test system: NCI-H522 lung
[8] = test system: A549/ATCC NSCLC
[9] = test system: 786-0 renal
[10] = test system: COLO 205 colon

Measured: growth

Clc1ccc2c(NCCNc3nc(Cl)nc4ccccc34)ccnc2c1
active: [1] -61.7% | [2] -80% | [3] -26.4% | [4] -68.6% | [5] -65.4% | [6] -67.6% | [7] -84.6% | [8] -88% | [9] -94.1% | [10] -85.8%

c1cncc(-c2nc3ccccc3[nH]2)c1
inactive: [1] 84.4% | [2] 92.7% | [3] 101% | [4] 83.2% | [5] 105% | [6] 103% | [7] 99.8% | [8] 93.9% | [9] 107% | [10] 89.1%

COc1cc(C(=O)NNC(=O)c2ccccc2O)cc(OC)c1OC
inactive: [1] 101% | [2] 96.8% | [3] 93.5% | [4] 99.7% | [5] 102% | [6] 83% | [7] 61.9% | [8] 82.9% | [9] 97.6% | [10] 94.3%

COc1cc(/C=C/C(=O)c2c(C)n([O-])c3cc(C)c(C)cc3[n+]2=O)cc(OC)c1OC
inactive: [1] 72.7% | [2] 82.8% | [3] 67.6% | [4] 74.6% | [5] 35.4% | [6] 41.5% | [7] 33.6% | [8] 65.9% | [9] 23.1% | [10] 70.1%

COC(=O)c1oc2c(C(C)=O)c(OCCCN(C)C)ccc2c1C
inactive: [1] 97.3% | [2] 96.1% | [3] 82.2% | [4] 123% | [5] 118% | [6] 28.1% | [7] 86.4% | [8] 110% | [9] 96% | [10] 109%

O=C(O)c1ccc(-n2cc(/C=N/Nc3ccc(Cl)cc3)c(-c3ccc(F)c(F)c3)n2)cc1
inactive: [1] 84.9% | [2] 95% | [3] 72.5% | [4] 107% | [5] 93.1% | [6] 81.5% | [7] 47.6% | [8] 78.9% | [9] 67.2% | [10] 99.7%

O=C(Nc1ccc(-n2ccc3c(NC(=O)c4ccccc4)ncnc32)cc1)Nc1cccc(Cl)c1Cl
active: [1] -13.7% | [2] -37.6% | [4] -32% | [5] -48.4% | [6] -21.1% | [7] -31.6% | [8] -69.6% | [9] 6.42%
inactive: [3] 43.9% | [10] 15.9%

C/C(=N/NC(=O)Cn1c2ccccc2c2ccncc21)c1cccs1
inactive: [1] 98.1% | [2] 89.3% | [3] 109% | [4] 100% | [5] 94.6% | [6] 92% | [7] 85.6% | [8] 84.7% | [9] 100% | [10] 105%

CC(Cc1cccc(C(F)(F)F)c1)NCCOC(=O)c1ccccc1 (stereo not given)
inactive: [1] 101% | [2] 98.3% | [3] 100% | [4] 102% | [5] 114% | [6] 114% | [7] 100% | [8] 105% | [9] 97.9% | [10] 106%

COc1ccc2c(c1)C(=O)/C(=C/c1cccc(OCC(=O)c3ccccc3)c1)O2
inactive: [1] 41.4% | [2] 80.9% | [3] 108% | [4] 103% | [5] 93.1% | [8] 105% | [9] 104%
active: [6] -58.8% | [7] -67.7% | [10] -12.5%

CC(C)(C)OC(=O)N1CCN(CCn2cc(C(F)(F)F)c3c(Cl)ncnc32)CC1
inactive: [1] 44.8% | [2] 108% | [3] 96.2% | [4] 88.6% | [5] 59.3% | [8] 96% | [9] 107% | [10] 102%
active: [6] -23.1% | [7] -2.6%

Cc1ccc(N(CC2=NCCN2)c2cccc(O)c2)cc1
inactive: [1] 100% | [2] 100% | [3] 91.5% | [4] 103% | [5] 107% | [6] 91.2% | [7] 102% | [8] 98.8% | [9] 96.8% | [10] 119%

O=C(Nc1cccc([N+](=O)[O-])c1)Nc1cccc([N+](=O)[O-])c1
inactive: [1] 28.3% | [2] 53% | [3] 68% | [4] 88.2% | [5] 35.2% | [7] 10.1% | [8] 60.5% | [9] 71.7% | [10] 59.1%
active: [6] 2.97%

COc1ccc(N)c(S)c1
inactive: [1] 92.3% | [2] 92.8% | [3] 106% | [4] 90.5% | [5] 106% | [6] 88.4% | [7] 84.5% | [8] 77.1% | [9] 107% | [10] 84.5%
